sPLA2-III inh – Inhibits HGIII-sPLA2 liposome hydrolysis, primary screen; hit rate 0.56% among 370,000; inhibition, % at 12.2 µM; Q9NZ20; QFRET BODIPY PC-A2 liposome hydrolysis, fluorescence;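 active = inhibition above mean plus 3 SD of compounds lying within the high and low control bounds, cut at about 19% in these data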;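 note: 0% = median of test compound wells and 100% = no enzyme DMSO wells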
Target sequence (Q9NZ20 whole entry, looked up): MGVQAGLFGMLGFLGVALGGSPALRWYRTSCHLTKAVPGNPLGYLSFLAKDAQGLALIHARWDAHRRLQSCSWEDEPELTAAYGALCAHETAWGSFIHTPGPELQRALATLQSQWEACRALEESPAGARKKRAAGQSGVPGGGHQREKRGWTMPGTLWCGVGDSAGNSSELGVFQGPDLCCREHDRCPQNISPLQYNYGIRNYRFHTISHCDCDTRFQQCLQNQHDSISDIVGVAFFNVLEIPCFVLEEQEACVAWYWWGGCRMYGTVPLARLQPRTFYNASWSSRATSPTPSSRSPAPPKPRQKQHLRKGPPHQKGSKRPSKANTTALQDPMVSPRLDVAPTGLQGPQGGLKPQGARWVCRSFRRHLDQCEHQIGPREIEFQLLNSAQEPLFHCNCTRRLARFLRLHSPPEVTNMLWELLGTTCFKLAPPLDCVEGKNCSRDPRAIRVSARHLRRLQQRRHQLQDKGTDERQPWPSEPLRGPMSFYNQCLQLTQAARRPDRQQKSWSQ
PLC-gamma1 inh – PLC-gamma1 (human) inhibition, primary screen; P19174; purified PLC-gamma1, fluorogenic substrate, fluorescence; inhibition, % at 12.2 µM; hit rate 0.84% among 370,000; in the data active = inhibition above about 9.5%
AHR activator – human AHR activation | AHR-responsive luciferase reporter cells, luminescence | P35869 | hit rate 2.5% among 320,000 | AID 2796 | activation, % at 5 µM; in the data active = activation above about 47%;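 note: 0% = vehicle wells and 100% = reference agonist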
CR mimetic SO – yeast age-related superoxide inhibition as caloric restriction mimetic; S. cerevisiae aged cells, superoxide DHE fluorescence; hits give low values; superoxide response (% of plate mean), % at 10 µM; hit rate 0.18% among 330,000; AID 2690;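 active = superoxide response under a set limit, about three screen SD below normal, cut at about 65% in these data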;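 note: yeast aged for seven days with compound at 30 °C before DHE staining; 100% = average MFI of all compound-treated wells on the plate with controls excluded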
HIF act – HIF pathway transcriptional activation; AID 1910; hit rate 0.32% among 300,000; activation, % at 7.5 µM (by protocol); U2OS HRE-luciferase reporter, luminescence; normalized: DMSO 0%, desferrioxamine 100%;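 active = mean activation of at least 10% of the iron chelator positive control signal, with at least half of replicates also reaching 10%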
PLCb3 inh – blocks human PLC-beta3 enzyme activity; Q01970; Purified PLC-beta3, fluorogenic substrate, fluorescence; hit rate 0.18% among 370,000; inhibition, % at 12.2 µM; in the data active = inhibition above about 11%;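 note: 0% = median of compound wells on plate and 100% = full blocker control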
An asterisk follows results filed as active; i = inactive; . = no result given; + = active, no number. An excerpt weighted towards active compounds, which were near 3.9% of everything screened.

SMILES	sPLA2-III inh	PLC-gamma1 inh	AHR activator	CR mimetic SO	HIF act	PLCb3 inh
COc1cc2c(cc1NC(=S)Nc1cccc(C)c1)oc1ccccc12	7.4	-28.4	84.4*	104.8	0.5	-39.7
O=C(N/N=C/c1ccc(O)cc1O)c1ccc(CN2C(=O)c3cccc4cccc2c34)cc1	12.2	i	3.7	92.3	13.1*	i
COc1ccc(-c2cc(C(=O)Nc3ccc(OC)c(OC)c3)[nH]n2)c(C)c1	-3.0	-1.4	.	.	.	0.0
CCC1CCCCN1Cc1c(O)ccc2c(=O)c(-c3ccccc3OC)coc12 (configuration not stated)	-0.6	i	2.5	117.6	45.5*	i
CCC(c1nnnn1-c1ccc2c(c1)OCCO2)N1CCN(C)CC1 (configuration not stated)	-1.5	0.6	.	.	.	3.1
Cn1nc(-c2ccc(Cl)cc2)c2cc(C(=O)NCC3CCCO3)sc21 (configuration not stated)	-1.7	-74.2	56.9*	106.4	.	-99.9
CC(C)OC(=O)CSc1nnc2c3ccccc3n(C)c2n1	-2.0	-1.9	6.4	106.6	0.1	-0.7
COc1ccccc1NC(=O)c1cccc2c(Br)cccc12	3.6	0.1	53.1*	87.7	0.2	-7.1
O=CN1CCN(C(=O)C2CCN(c3ncnc4c3sc3cccc(F)c34)CC2)CC1	7.0	-44.6	.	.	.	-66.8
COc1cc(C(=O)Nc2ccc(S(=O)(=O)N3CCCCC3C)cc2)cc(OC)c1OC (configuration not stated)	-30.2	-3.2	2.1	119.8	-0.6	-2.3
Fc1ccc(NC(=S)Nc2cc(-c3ccccc3)[nH]n2)cc1Cl	-2.9	-1.2	53.5*	87.9	0.5	-8.8
Cc1cc(C)n(-c2ccc3cccc(NS(C)(=O)=O)c3n2)n1	0.6	1.4	1.3	104.8	52.2*	1.1
CCCCCCC(=O)NC1CCCCN(Cc2ccc(C)cc2)C1=O (configuration not stated)	0.2	-0.5	.	.	.	-0.7
CCn1cc(C2=NC(CC(C)C)CO2)c2ccccc21 (configuration not stated)	6.0	-1.3	66.7*	97.1	0.6	-10.6
COc1ccccc1-c1nnc(NC(=O)C(C)Sc2nncn2C)s1 (configuration not stated)	-1.7	-1.1	34.8	93.9	0.1	1.9
C/C(=N/NC(=O)c1ccc(Cl)s1)c1ccc(NC(=O)COc2ccc(Cl)cc2)cc1	5.8	-1.0	55.0*	94.7	-0.1	-2.7
O=C(O)c1cc(N/N=C/c2c[nH]c3ccccc23)ccc1Cl	1.5	-11.9	58.1*	107.0	0.9	-24.8
COC(=O)CNC(=O)c1cn(-c2ccc(C)c(C)c2)c(=O)c2ccccc12	1.6	-2.8	1.1	95.2	2.3	-6.5
COc1cc(OC)cc(C(=O)Nc2nnc(SCC(=O)NCc3ccco3)s2)c1	-0.6	-16.9	46.6	96.8	1.5	-34.8
Cc1ccc(C(=O)NNc2c3ccccc3nc3ccccc23)cc1	7.8	-100.4	39.0	92.0	0.3	-144.1
CC(C)CSc1nnc2c3ccccc3n(C)c2n1	3.5	-4.3	57.4*	78.0	2.5	-10.0
O=C(NC1CC1)C1=C[C@@H](c2c[nH]c3ccccc23)C[C@@H](OCCCCO)O1	-0.8	-19.6	64.5*	97.4	0.0	-28.4
O=C(CSc1nnc(-c2ccccc2F)n1C1CCCCC1)N1CCCC1	5.0	6.1	-3.2	96.4	0.7	5.6
O=C(NNC(=O)c1cc2ccccc2[nH]1)OCc1ccccc1	-6.2	-1.5	66.3*	122.4	.	-4.3
COC(=O)[C@]12C[C@H](CC(=O)NCCc3ccccc3OC)C(=O)N(Cc3ccc(Cl)cc3Cl)C1=C[C@H](COCc1ccccc1)O[C@@H]2C	-9.2	1.1	.	.	.	-5.1
SMILES	sPLA2-III inh	PLC-gamma1 inh	AHR activator	CR mimetic SO	HIF act	PLCb3 inh
c1ccc(-n2nnc(-c3nccs3)n2)cc1	7.8	3.0	53.7*	95.3	-0.6	1.0
Cn1nc(C2CC2)cc1NC(=O)C1(C)CCN1C(=O)CCc1ccccc1 (configuration not stated)	-0.8	1.5	.	.	.	5.8
COc1ccc(CCNc2nc(-c3sc(C)nc3C)cs2)cc1OC	3.2	5.0	52.4*	109.9	0.0	0.0
Cc1c(NC(=O)Cc2ccccc2)cccc1C(=O)NN1C(=O)c2ccccc2C1=O	1.7	-2.7	-0.9	99.3	0.2	-1.9
CCCn1nc(NC(=O)CC(C)C)c2cc3ccccc3nc21	3.0	-45.7	78.1*	99.5	-0.4	-64.1
CCC[C@@H](/C=C/C(=O)OC(C)(C)C)Sc1ccc(N)cc1	15.4	0.6	.	.	.	-0.2
CSc1nnc(C)c(/C=C/Nc2ccc(Cl)cc2)n1	-5.0	-12.0	49.8*	87.0	0.5	-10.7
COc1cccc(N2CCN(S(=O)(=O)c3ccc(-n4cnnn4)cc3)CC2)c1	-2.8	3.0	1.2	139.1	0.2	-3.6
CN(C(=O)c1cc(-c2ccc3c(c2)OCO3)on1)c1ccccc1	-1.2	0.4	3.5	101.0	1.5	-1.2
O=C(Nc1ccc(F)cc1F)c1cc(-c2ccc(Cl)cc2)nc2ccccc12	4.1	-0.1	.	.	.	1.2
CCCc1cc(-c2nc(-c3ccc(Br)cc3)cs2)ccn1	5.0	-0.6	47.2*	84.8	1.3	-2.9
Clc1ccc(C2Nc3cccc4cccc(c34)N2)cc1	-3.7	-6.7	60.1*	97.3	0.1	-13.2
CSc1nnc(-c2cc3c(s2)-c2ccccc2CC3)o1	-17.9	i	66.5*	87.7	3.3	i
CC(N)c1csc(Nc2ccc(C(=O)NCCCO)cn2)n1 (configuration not stated)	7.6	-5.6	.	.	.	-10.6
CSc1ncc(Cl)c(C(=O)NCc2ccc3c(c2)OCO3)n1	1.4	-0.6	73.7*	107.8	0.1	1.3
CC[C@@]1(C(=O)OC)N[C@H](CN(C)S(=O)(=O)c2ccc(-c3ccccc3)cc2)[C@@H]2C(=O)N(Cc3ccccc3)C(=O)[C@@H]21	8.7	0.5	2.2	84.5	.	-4.0
Cc1ccc(/C=N/NC(=O)c2cccnc2)o1	0.2	-0.2	72.3*	92.8	0.1	-0.4
CCC(c1nnnn1C1CCCC1)N1CCN(c2cccc(OC)c2)CC1 (configuration not stated)	-1.9	1.6	0.3	111.9	-0.3	2.0
CC(C)C(NS(=O)(=O)c1cccs1)C(=O)N1CCC(C(N)=O)CC1 (configuration not stated)	-0.3	2.1	-0.9	105.6	.	-7.3
Fc1ccc2nc(Nc3nc4c(F)cccc4s3)sc2c1	-2.1	-22.7	61.5*	94.7	1.5	-42.7
O=C(Nc1ccccc1)c1nc[nH]c1C(=O)NCCNC(=O)c1[nH]cnc1C(=O)Nc1ccccc1	-6.8	0.3	76.0*	107.9	.	-2.2
Cc1ccc(C)c(OCC(O)CN2CCCCC2C)c1 (configuration not stated)	6.3	6.1	48.0*	93.6	0.4	5.8
CSc1ccc(/C=N/Nc2ccc(Cl)c(C(=O)O)c2)cc1	-10.2	-5.9	12.1	125.5	174.2*	-18.8
CC(C)(C)c1ccc(CNC(=O)c2ccc3c(c2)NC(=O)CO3)cc1	-7.9	2.7	7.1	95.8	-0.6	-2.1
O=C(Nc1ccccc1)c1nc[nH]c1C(=O)NCCCCNC(=O)c1[nH]cnc1C(=O)Nc1ccccc1	-8.9	0.9	19.3	101.9	.	0.9

Screening results (PubChem)
